# Assay results taken from PubChem BioAssay (Tox21).
# Inconclusive results are not listed. Unmarked numbers belong to inactive results. Calls of active or inactive are those of the source. Calls come from the whole dose curve.
# Experiment: qHTS assay to identify small molecule agonists of the NFkB signaling pathway - cell viability counter screen (AID 1159515); note: nearly all actives have a fitted effect of over 55% in size
# Details: NFkB-bla ME-180 viability, CellTiter-Glo luminescence, 5 h; series mostly up to 61 µM
# From the text: National Center for Advancing Translational Sciences [NCATS]
# NIH Chemical Genomics Center [NCGC]
# U.S. Environmental Protection Agency [EPA]
# National Institutes of Environmental Health Sciences [NIEHS]
# National Toxicology Program [NTP]
# U.S. Food and Drug Administration [FDA]
# Transcription factors and their stimulated target gene expression play pivotal roles across many cellular processes including responses to environmental stimuli. Proper regulation of associated pathways is critical to maintain cell health and function. Constitutive activation of transcription factor pathways has been implicated in tumors as it may block cellular functions such as apoptosis and lead to invasion and metastasis. One important transcription factor that stimulates gene expression in response to cytokines, UV radiation, and other stimuli is nuclear factor-kappa B (NFkB). To measure activation of the NFkB pathway, the CellSensor NFkB-bla ME-180 cell line (Life Technologies, Carlsbad, CA) that stably expresses beta-lactamase reporter gene under the regulation of a NF-kB response element was used. This assay allows measurement of the NFkB pathway activity induced by compounds in a ME-180 cell line. This system quantitates NF-kB activity using a FRET-based assay system where beta-lactamase expression disrupts FRET, allowing for fluorescent measurement of activity. This cell line has been used to screen the Tox21 10K compound library and to identify compounds that induce the NFkB pathway activity. The cytotoxicity of the Tox21 compound library against the NFkB-bla ME-180 cell line was tested in parallel by measuring cell viability using the CellTiter-Glo assay in the same wells.
# Tox21 Assay Protocol Summary:
# NFkB-bla ME-180 cells were dispensed at 2,000 cells/6 uL of assay medium per well into black wall/clear-bottom 1536-well plates using a Multidrop Combi (ThermoFisher Scientific, Waltham, MA) dispenser. After the assay plates were incubated at 37 C and 5% CO2 for an overnight, 23 nL of compounds dissolved in DMSO, positive controls or DMSO only was transferred to the assay plate by a Pintool station (Kalypsys, San Diego, CA). The assay plates were incubated at 37 C and 5% CO2 for 5 hr. One uL of LiveBLAzer B/G FRET substrate (Life Technologies) was added using a Flying Reagent Dispenser (Aurora Discovery, San Diego, CA) and the plates were incubated at room temperature for 1.5 hr. Fluorescence intensity (405 nm excitation, 460 nm and 530 nm emissions) was measured using an Envision plate reader (PerkinElmer, Shelton, CT). For cytotoxicity, 3 ul/well of CellTiter-Glo reagent was added into the assay plates using an FRD. After 30 min incubation at room temperature, the luminescence intensity was measured using a ViewLux plate reader (PerkinElmer).
# % is set by controls: 0 for no effect and ±100 for the full control effect.
SMILES,"activity, negative = cytotoxic",outcome
FC(F)(F)C(F)(F)C(F)(F)C(F)(F)C(F)(F)C(F)(F)C(F)(F)C(F)(F)C(F)(F)C(F)(F)F,0.724% [at 6.95 µM],
O=C1C(CCS(=O)c2ccccc2)C(=O)N(c2ccccc2)N1c1ccccc1 (stereo not given),,inactive
NC(=O)c1c(Cl)cccc1Cl,,inactive
CCCCCCCCCCCCCCC,,inactive
COC[C@H](c1ccc(C(F)(F)F)cc1)N1CCN(C2(C)CCN(C(=O)c3c(C)ncnc3C)CC2)C[C@H]1C,,inactive
CCCCc1ccc2cccc(S(=O)(=O)O)c2c1,,inactive
C#CC(C)(O)CC(C)C (stereo not given),,inactive
Cc1nccn1CC1CCc2c(c3ccccc3n2C)C1=O (stereo not given),,inactive
CC(C)c1cccc(O)c1,,inactive
O=[N+]([O-])c1ccc(Oc2ccc([N+](=O)[O-])cc2)cc1,,inactive
NC(=O)Nc1nc2ccccc2[nH]1,,inactive
C=CC(=O)OCCCCCC,,inactive
Fc1ccccc1-c1ccccc1,,inactive
CC(C)=CCC/C(C)=C/C(=O)O,,inactive
C[C@H](O)C(=O)Nc1c(I)c(C(=O)NC(CO)CO)c(I)c(C(=O)NC(CO)CO)c1I,,inactive
Nc1[nH]c(=O)ncc1F,,inactive
CCCC=O,,inactive
COc1ccc(COC=O)cc1,,inactive
CCn1c(=O)c2c(nc(/C=C/c3ccc(OC)c(OC)c3)n2C)n(CC)c1=O,,inactive
CC1CCN(CCCC(=O)c2ccc(F)cc2)CC1,,inactive

SMILES,"activity, negative = cytotoxic",outcome
c1ccc(SCCSc2ccccc2)cc1,,inactive
COC(=O)c1ccc(C(=O)OC)c(C(=O)OC)c1,,inactive
CC(C)c1cccc(C(C)C)c1N,,inactive
CC(C)N1C(=O)c2ccccc2C1=O,,inactive
CC(C)(C)C(=O)/C=C/c1ccc(Cl)cc1,,inactive
C=C(C)C(=O)OCCCCCCCCCCCCCCCCCC,,inactive
Nc1ccn(C2CO[C@H](CO)O2)c(=O)n1 (stereo not given in full),,inactive
COCCOC(=O)CC#N,,inactive
N[C@@H](CS)C(=O)O,,inactive
Cc1ccccc1Br,,inactive
CC(C)(O)c1ccccc1,,inactive
CCCCCCCCCCCl,,inactive
C1=C\CC/C=C\CC/C=C\CC/1,,inactive
CCn1cc(C(=O)O)c(=O)c2cc(F)c(N3CCN(C)CC3)cc21,,inactive
C#CC(O)C(CC)CCCC (stereo not given),,inactive
O=C(O)/C=C/c1ccc(Cn2ccnc2)cc1,,inactive
COc1cc(C)cc(O)c1,,inactive
C=C(C)[C@H]1CC=C(C)CC1,,inactive
OCCN1C[C@H](O)[C@@H](O)[C@H](O)[C@H]1CO,,inactive
CC/C=C\C#N,,inactive
